Experimental data published in PubChem BioAssay (NCATS).
Unmarked numbers belong to inactive results. Records with an inconclusive call do not appear. Activity calls are given as the source filed them. Unless noted, the call rests on the fitted dose curve; in most records, active means well fitted curve in either direction with a large enough effect (not every such curve was filed as active); inconclusive means small, poorly fitted or top-dose-only effect, or another doubt; inactive means flat fitted curve, though single readings scatter.

What was measured:
[1] = AP1 Signaling Pathway (AID 357); details: ME-180 AP-1-bla reporter, EGF-induced, beta-lactamase ratio, 5 h; at 17.2 µM (top of the series) unless noted;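 further: ME-180 reporter cells stimulated with EGF at its EC50 level; on the % scale 0 is the no-effect control and ±100 the full control effect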
In short: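 Cells are seeded overnight, exposed to compound titrations and an EC50 level of EGF for 5 hours at 37 °C, then loaded with CCF4 dye for 2.5 hours. Beta-lactamase activity under the AP-1 element is read as a blue/green ratio.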

[2] = NFAT Signaling Pathway (AID 444); details: Jurkat NFAT-bla M1, carbachol, beta-lactamase ratio, 5 h; at 17.2 µM (top of the series) unless noted;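 further: carbachol stimulus at about its EC50 of 1 µM final; on the % scale 0 is the no-effect control and ±100 the full control effect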
In short: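 Jurkat cells with NFAT-driven β-lactamase reporter and co-expressed M1 receptor, stimulated with carbachol (final 1 uM, ~EC50), compound titration, 5 h at 37 °C. CCF4 loaded 1 h at RT; 460/530 nm ratio gave %activity and AC50.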

[3] = Stat Signaling Pathway (AID 446); details: ME-180 SIE beta-lactamase reporter, IL-6 stimulated, 5 h; at 17.2 µM (top of the series) unless noted;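 further: ME-180 cervical cancer cells given 40 pM IL-6 alongside compound; SIE-controlled beta-lactamase reporter measured as 460/530 nm FRET emission ratio; on the % scale 0 is the no-effect control and ±100 the full control effect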
In short: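 Screening format detects activators and inhibitors alike: ME-180 SIE-bla cells stimulated at 40 pM IL-6 for 5 hrs with compound, then dual-emission beta-lactamase read at 405 nm excitation.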

[4] = molecular target: Glucocorticoid receptor (Homo sapiens) (UniProt P04150); test: GR-GFP Redistribution (AID 450;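 active means compounds whose dose series gives a full or clear partial fitted curve of increased nuclear translocation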; further: potency means the concentration at half of the fitted maximal effect)
Glucocorticoid receptor (Homo sapiens), sequence (P04150 whole entry, looked up): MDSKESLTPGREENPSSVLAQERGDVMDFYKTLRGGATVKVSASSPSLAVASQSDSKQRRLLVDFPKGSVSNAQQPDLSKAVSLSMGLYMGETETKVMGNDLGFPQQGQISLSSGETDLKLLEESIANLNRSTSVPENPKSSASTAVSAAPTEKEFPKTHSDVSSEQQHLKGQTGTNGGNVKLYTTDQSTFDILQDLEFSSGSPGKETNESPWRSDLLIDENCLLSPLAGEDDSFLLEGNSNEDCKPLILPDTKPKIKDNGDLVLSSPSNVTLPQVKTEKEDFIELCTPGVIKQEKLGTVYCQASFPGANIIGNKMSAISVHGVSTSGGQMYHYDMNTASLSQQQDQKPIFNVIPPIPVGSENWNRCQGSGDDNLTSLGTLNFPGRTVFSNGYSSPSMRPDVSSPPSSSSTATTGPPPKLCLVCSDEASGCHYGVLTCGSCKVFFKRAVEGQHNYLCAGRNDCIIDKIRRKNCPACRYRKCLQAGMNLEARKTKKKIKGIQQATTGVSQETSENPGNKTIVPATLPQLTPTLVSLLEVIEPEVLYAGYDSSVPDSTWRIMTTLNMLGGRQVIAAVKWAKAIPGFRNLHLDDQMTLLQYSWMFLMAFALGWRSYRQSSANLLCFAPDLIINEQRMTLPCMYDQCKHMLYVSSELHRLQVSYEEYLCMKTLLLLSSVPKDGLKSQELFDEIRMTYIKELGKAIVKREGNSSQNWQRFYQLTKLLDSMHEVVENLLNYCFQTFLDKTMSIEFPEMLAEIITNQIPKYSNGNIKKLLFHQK

Compound | activity change, negative = inhibition [1] | activity change, negative = inhibition [2] | activity, negative = inhibition [3] | Potency [4]
Cc1ccc2[nH]c3c(c2c1)CCCC3C(N)=O (centres undefined) | -5.19% | -1.59% | 8.83% | > 20.6 µM
CSc1nc(C)cc(OCCNS(=O)(=O)c2cc(C)ccc2C)n1 | -11.3% | -2.9% | 1.66% | > 20.6 µM
COC(=O)COn1c(SCC(=O)OC)nc2ccccc2c1=O | 2.38% | 3.27% | -1.3% | > 20.6 µM
COc1ccc(-c2c3c([nH]c(=S)c2C#N)CCC3)cc1 | 22.9% | -5.23% | -7.04% | > 20.6 µM
CCOC(=O)C1=C(C)N=C2SC(C)C(=O)N2C1c1ccc(OC(C)=O)c(OC)c1 (centres undefined) | -14.1% | 10.3% | -17.1% | > 20.6 µM
O=C(O)CCc1nn2cc(-c3ccccc3)nc2[nH]c1=O | 6.39% | -22.2% | 10.5% | > 20.6 µM
CC(C)COc1nc2ccccc2nc1C(C#N)C(=O)NC1CCCCC1 (centres undefined) | -1.14% | 0.574% | 5.36% | > 20.6 µM
O=C(NCCCNCc1ccccc1)/C(=N\O)c1ccccc1 | -2.86% | -1.67% | 4.93% | > 20.6 µM
CCOCCn1c(SC)nc2c1c(=O)[nH]c(=O)n2C | 11% | -1.92% | -1.1% | > 20.6 µM
CCc1nc(NCC(C)C)c(C#N)c2c1COC(C)(C)C2 | -11.6% | -0.964% | 1.74% | > 20.6 µM
CC(=O)c1cc(C#N)c(SCc2ccncc2)nc1C | -9.02% | -4.04% | -3.61% | > 20.6 µM
N#Cc1c(N)sc(=S)c2c1CCCCC2 | 10.8% | -12.9% | -20.4% | > 20.6 µM
COCCOC(=O)C1=C(C)NC(SCC(=O)NC(C)(C)C)=C(C#N)C1c1ccco1 (centres undefined) | -20.5% | 12.6% | -8.48% | > 20.6 µM
CCOC(=O)c1c(C)n(C)c2ccc(OC)c(NC(=O)CN3CCCCC3)c12 | -11.4% | -1.27% | -0.178% | > 20.6 µM
Nc1nc2n(n1)C(c1ccc(F)cc1)CC(c1ccc(F)cc1)N2 (centres undefined) | -1.23% | 10.7% | 5.35% | > 20.6 µM
CCCCCc1nc2sc3c(c2c(=O)n1N)CCC3 | -5.09% | -10.1% | -13% | > 20.6 µM
COc1ccc(CCn2c(=N)c(C#N)cc3c(=O)n4ccccc4nc32)cc1 | -1.65% | -0.836% | 3.03% | > 20.6 µM
COc1ccc(-c2cc(=O)[nH]c(=O)[nH]2)cc1 | 6.12% | -4.97% | -5.47% | > 20.6 µM
O=S(=O)(c1ccc2ccccc2c1)N(CC(O)CN1CCOCC1)c1ccccc1 (centres undefined) | -11.7% | 4.35% | -7.59% | > 20.6 µM
CCN(CC)CCn1c(O)c(N=O)c2ccccc21 | 90.5% [activator] (active) | -17.1% | 14.5% | > 20.6 µM
CN(C)CCCn1c(NC(=O)C2CCCCC2)nc2ccccc21 | 1.38% | -10.7% | 6.97% | > 20.6 µM
c1ccc(OCc2nn3c(-c4ccccn4)nnc3s2)cc1 | -1.82% | -2.83% | 0.158% | > 20.6 µM
CCN(CC)c1nc(N2CCOCC2)c(C#N)c2c1CN(C)CC2 | -1.52% | 12.3% | 9.24% | > 20.6 µM
CCOC(=O)c1c(CN2CCCCC2)oc2ccc(OC)cc12 | 21.2% | 14.1% | 0.706% | > 20.6 µM
CC1(C)Cc2c(c(-c3ccccc3)nc(N3CCCC3)c2C(N)=O)CO1 | 0.989% | -18.8% | 0.41% | > 20.6 µM
Nc1ccc2oc(-c3ccccc3Cl)nc2c1 | -0.869% | 15.3% | 2.57% | > 20.6 µM
